# The supplement of paper PMC6555819
# Columns and labels:
# Assay in all cases: PBM binding z-score (relative to random genomic background probes); higher = stronger binding; sequences stand for … in GC…GCGATTGACAGCGTAGAATGAAGG
# [1] = system: FXR:RXRa (NR concentration 270 nM, RXRa partner concentration 90 nM)
# Procedure, shortened: (§1)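 On custom Agilent 4×180K arrays, double-stranded probes with 34-nt variable regions carried direct-repeat seeds, single-nucleotide variants, half-site ablations or random human genomic background. Ligand-free nuclear receptor dimers were applied for 1 h, and binding was read with antibodies against each partner (one per run). Binding z-scores come from regression-normalized fluorescence, with the random background probes as reference.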
# [2] = system: LXRa:RXRa (NR concentration 270 nM, RXRa partner concentration 90 nM)
# Procedure, shortened: as §1
# [3] = system: LXRa homodimer (NR concentration 270 nM)
# Procedure, shortened: as §1
# [4] = system: LXRb:RXRa (NR concentration 270 nM, RXRa partner concentration 90 nM)
# Procedure, shortened: as §1
# [5] = system: LXRb homodimer (NR concentration 270 nM)
# Procedure, shortened: as §1
# [6] = system: PPARa:RXRa (NR concentration 270 nM, RXRa partner concentration 90 nM)
# Procedure, shortened: as §1
# [7] = system: PPARg:RXRa (NR concentration 180 nM, RXRa partner concentration 90 nM)
# Procedure, shortened: as §1
# [8] = system: PPARg:RXRa 270nM:90nM, anti-RXR (NR concentration 270 nM, RXRa partner concentration 90 nM)
# Procedure, shortened: as §1
# [9] = system: PPARg:RXRa 30nM:10nM, anti-RXR (NR concentration 30 nM, RXRa partner concentration 10 nM)
# Procedure, shortened: as §1
# [10] = system: PPARg:RXRa 90nM:30nM, anti-RXR (NR concentration 90 nM, RXRa partner concentration 30 nM)
# Procedure, shortened: as §1
# [11] = system: PPARg:RXRa DBDmut IVT, anti-RXR (DBD mutation: RXRa K156A/R161A, NR concentration 270 nM, RXRa partner concentration 90 nM)
# Procedure, shortened: as §1
# [12] = system: PPARg:RXRa IVT, anti-PPARg (NR concentration 270 nM, RXRa partner concentration 90 nM)
# Procedure, shortened: as §1
# [13] = system: PPARg DBDmut:RXRa IVT, anti-PPARg (DBD mutation: PPARg1 K132A/R137A, NR concentration 270 nM, RXRa partner concentration 90 nM)
# Procedure, shortened: as §1
# [14] = system: PPARg DBDmut IVT, anti-PPARg (DBD mutation: PPARg1 K132A/R137A, NR concentration 270 nM)
# Procedure, shortened: as §1
# [15] = system: PPARg homodimer (NR concentration 180 nM)
# Procedure, shortened: as §1
# [16] = system: PXR:RXRa (NR concentration 270 nM, RXRa partner concentration 90 nM)
# Procedure, shortened: as §1
# [17] = system: PXR homodimer (NR concentration 270 nM)
# Procedure, shortened: as §1
# [18] = system: RARa:RXR (NR concentration 270 nM, RXRa partner concentration 90 nM)
# Procedure, shortened: as §1
# [19] = system: RARa homodimer (NR concentration 270 nM)
# Procedure, shortened: as §1
# [20] = system: RARb:RXRa (NR concentration 270 nM, RXRa partner concentration 90 nM)
# Procedure, shortened: as §1
Sequence,PBM binding z-score [1],PBM binding z-score [2],PBM binding z-score [3],PBM binding z-score [4],PBM binding z-score [5],PBM binding z-score [6],PBM binding z-score [7],PBM binding z-score [8],PBM binding z-score [9],PBM binding z-score [10],PBM binding z-score [11],PBM binding z-score [12],PBM binding z-score [13],PBM binding z-score [14],PBM binding z-score [15],PBM binding z-score [16],PBM binding z-score [17],PBM binding z-score [18],PBM binding z-score [19],PBM binding z-score [20]
ACAGACAGCTGATGAAGGTAACTCAGGCTATCAT,-0.294,-0.43,-0.191,-0.692,-0.451,-0.305,0.649,-0.383,-0.233,0.0374,-0.796,-0.158,0.246,0.14,0.00151,-0.216,-0.158,0.0124,0.287,-0.232
ATCTCTAGGTAAAGATAGTTCATTGAATGCAAAT,0.585,5.32,1.71,1.59,0.747,1.36,1.11,0.714,0.293,0.846,1.7,1.76,1.3,1.29,0.829,2.33,1.98,1.25,1.34,1.06
CGTCCAAGGTCAATGCTAGGTCCGTGAAAGCATT,6.89,4.45,0.519,3.53,0.496,4.84,3.19,3.97,0.655,2.86,2.99,3.02,0.341,-0.534,3.68,3.8,0.579,4.21,1.32,4.91
AATACAGGGACACTAGGCCAGAGTAGGTACGAAT,-0.211,-0.375,-0.0605,-0.483,-0.0261,-0.00279,0.846,0.394,0.113,0.294,0.603,1.52,0.579,0.0521,-0.62,-0.635,0.0323,-0.555,-0.036,0.688
CATACAGGTTCAGCTAGGCCAGAGTAGGGACGGC,0.788,1.03,-0.0766,0.293,-0.03,1.21,0.629,0.338,-0.155,0.0738,-0.2,0.213,0.171,0.0145,0.268,0.759,0.121,0.691,-0.0156,1.44
CGTCCAAGGTAAAAGGTCAGTGAAGAGATGACGG,3.59,3.34,0.701,3.27,-0.538,5.23,6.53,6.49,4.59,6.15,0.99,3.62,-0.145,0.215,2.6,3.83,0.564,5.16,1.15,4.44
ATCTCTAGGTGACCAAGTTCAGTGAATGCCGAAC,0.185,0.357,0.0777,0.467,0.278,1.9,1.99,1.7,0.308,1.05,5.31,4.76,1.66,1.14,0.611,2.17,1.7,0.763,-0.118,1.7
TATACAGGGGCAAAGGCCAGAGTACGAATGTCGA,0.799,1.07,0.0951,1.34,1.92,2.84,4.54,5.09,3.45,4.92,0.641,2.72,1.72,2.01,1.16,0.577,0.087,0.592,0.364,2.1
ACTCGTTGGTCAGCTGAGGTCACACACAATTCGG,3.88,3.44,2.55,3.61,0.51,3.65,1.26,1.84,0.425,1.25,0.747,2.05,-0.129,0.631,3.13,5.42,1.8,4.47,1.77,3.58
ACTAGTTGGTCAGATGAGGTCACACACAATTCGG,3.83,3.41,2.89,3.36,0.869,3.74,2.28,2.43,0.846,1.63,1.63,2.78,1.26,1.93,3.45,5.55,2.21,4.72,2.3,3.3
AAAGACAGGTGAGTGAAGGTAACTCAGCTGGACG,0.449,0.399,-0.509,-0.0849,-0.324,0.472,0.63,0.239,-0.273,0.0365,0.772,0.948,0.86,-0.373,0.59,-0.0597,0.232,0.219,0.262,0.715
ATCTCTAGGTAAAGTTCGGTGAAAGATCGATAGA,0.889,1.94,0.491,0.602,0.935,1.22,1.55,2.48,1.27,2.34,2.6,2.15,1.46,1.56,0.996,0.633,0.941,0.644,1.22,0.896
TCTTGTAGATCAGCAGGTTAAGACAGCTGGCCAA,0.409,0.423,-0.459,0.114,-0.579,0.79,-0.112,1.46,2.57,2.02,1.91,0.417,0.269,0.156,0.137,0.129,-0.0251,0.309,0.389,0.0665
AGTCAAAGTTCACTAGGTATCGTAAGATTCAGCT,4.92,5.04,3.27,2.98,1.09,4.19,6.03,5.82,2.96,5.12,1.2,3.6,1.14,1.1,2.46,4.04,3.44,2.8,1.06,4.7
CCTGCTACGTCAATGGTCAGCTAAAGCAGCTCGC,-0.5,-0.409,-0.45,-0.531,-0.36,-0.295,-0.37,-0.498,-0.833,-0.566,0.218,-0.566,-1.15,-0.483,-0.41,-0.469,-0.413,-0.14,-0.629,0.0938
ACTCGGAGGACATAGGTCAGAGCTACGCCAGTGA,1.33,1.54,0.379,1.13,-0.23,2.89,3.73,4.68,2.29,3.87,0.107,1.88,-0.386,0.0927,0.895,1.15,0.0875,1.9,0.402,2.31
CGCACTAGGTCAGAACAGGACAGTGAAGGATGAT,1.58,1.02,-0.057,0.629,-0.258,2.67,4.7,4.2,1.63,3.24,7.11,7.1,0.649,0.931,1.4,1.07,0.443,1.39,0.474,3.02
TCTCGTTGGTCACGGAGGTCACACACGACGGGTA,3.3,3.62,1.88,3.75,1.11,3.85,2.5,3.71,2.93,3.47,1.58,3.31,0.735,1.33,2.82,4.37,0.995,4.41,1.01,4.02
TCATGTAGATCAATAGAGGTTAAGAAAGTGCGCT,1.01,3.41,0.701,1.95,0.112,1.83,0.225,1.59,3.1,1.96,2.25,0.891,0.493,0.436,0.475,3.08,0.426,1.85,0.825,1.02
AGATCGAGGGCACGCTGAGTTGATAGCAGAGTAG,0.624,0.579,-0.704,0.248,-0.854,1.83,1.76,1.47,0.155,0.951,3.66,3.58,1.3,0.665,-0.311,1.31,0.0547,0.734,-0.531,2.42
AGAACGAGGGCAATGAGTTGATAGCACGGGTGGC,0.227,0.258,-0.336,-0.187,-0.464,1.14,1.4,0.948,0.0396,0.43,3.48,2.48,0.306,0.0167,0.0111,1.54,2.95,0.443,0.212,2.04
ACTATGAGTTGAGACGAGGGCAACCGATAGGTTG,1.25,0.578,-0.194,0.311,-0.0217,0.709,0.835,0.44,0.0728,0.0976,-0.225,0.397,0.408,-0.21,0.118,3.34,0.321,1.23,-0.00647,1.32
TCTATTAGTTGAAGGGCAACCTACGAGTCCGTTT,0.82,0.87,0.394,0.789,0.451,0.702,0.121,1.88,3.44,2.53,2.23,0.488,0.411,0.817,1.5,0.858,1.18,0.893,1.08,1.57
GCAGACAGGGGAAACGCAGGTAACTCAGGGTGGC,-0.526,-0.555,-0.616,-0.597,-1.27,-0.505,0.299,-0.604,-1.01,-0.89,-0.682,-0.536,0.0572,-0.175,-1.42,-0.626,-0.571,-0.366,-1.03,-0.337
TATGCTAGGTCAGTTGGTCAGCTAACGAGCTGCC,0.676,1.92,0.835,0.423,1.02,1.46,1.17,1.26,0.0933,0.733,1.61,2.75,1.5,0.759,0.0439,0.247,-0.553,0.47,-0.649,3.04
TGAGACAGGTGAAGGTAACTCAGGTACGCAGTCG,-0.213,1.11,-0.351,0.233,-0.678,0.549,0.639,0.251,0.211,-0.17,-0.0775,0.991,0.178,-0.801,0.0963,-0.189,-0.538,0.124,-0.0291,0.697
GGAACGAGGGCATTCGGGTTGATAGCATGGCGAT,1.28,1.22,-0.291,0.287,-0.152,1.74,0.887,0.703,-0.367,0.323,2.77,2.27,0.359,-0.376,0.523,3.69,2.77,0.733,-0.569,1.86
TAGCCTAGGTCATTCAGGGGCCCGTATAGAAAGC,4.76,3.93,0.791,2.54,0.963,3.52,1.99,2.34,0.359,1.44,1.73,2.64,0.467,0.786,1.25,2.01,-0.334,2.84,-0.527,3.47
